In PubChem BioAssay (Tox21):
Values without a mark were called inactive. The call rests on the fitted dose curve; in most records, active means well fitted curve in the direction sought with a large enough effect in the repeat runs; inconclusive means weak or mixed curves; inactive means flat fitted curve, though single readings scatter.

Assay: qHTS assay to test for compound auto fluorescence at 460 nm (blue) in HEK293 cell free culture (AID 720681)
Settings: cell-free medium, autofluorescence 405/460 nm (blue); series mostly up to 91.3 µM; fluorescence, % of fluorescent control: at the top concentration
In short: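 Test compounds were pinned into cell-free culture medium (DMEM with 10% FBS) and fluorescence was read directly at Ex/Em 405/460 nm. Signals were expressed as fluorescence equivalents of triamterene, with DMSO vehicle as control.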
On the % scale 0 is the no-effect control and ±100 the full control effect.

SMILES	fluorescence, % of fluorescent control
COc1ccc(C(=O)c2ccc(OC)cc2O)c(O)c1	0.0144%
C#CCN(C)CCCOc1ccc(Cl)cc1Cl	-0.0318% [at 46 µM]
C=CC1CC2C=CC1C2 (stereo not drawn)	0.0931%
CC(=O)c1ccc2c(c1)N(CCCN1CCC(CCO)CC1)c1ccccc1S2	-0.0632% [at 18.6 µM]
COC(=O)c1ccc(I)cc1S(=O)(=O)NC(=O)Nc1nc(C)nc(OC)n1	0.0165%
C=C1[C@H]2CC[C@@H]3[C@H]2C(C)(C)CCC[C@]13C	0.0104%

Assay: qHTS assay to test for compound auto fluorescence at 535 nm (green) in HEK293 cell free culture (AID 720682)
Settings: cell-free medium, green autofluorescence 485/535 nm, active compounds read high; series mostly up to 91.3 µM; activity change: at the top concentration
In short: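 Each library compound, or DMSO control, is added by pintool to medium alone, comprising DMEM and 10% FBS. Emission at 535 nm following 485 nm excitation is quantified against fluorescein.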

SMILES	activity change
O=C1OC(=O)C2C3C=CC(C3)C12 (stereo not drawn)	-0.135%
C=C(C)C(=O)OCCOCC	0.0566%
CC1(c2ccccc2)OC(C(=O)O)=CC1=O (stereo not drawn)	0.028% [at 46 µM]
C[N+](C)(C)CCOC(=O)CCC(=O)OCC[N+](C)(C)C	-0.0215% [at 46 µM]
CCOC(=O)Cc1cccc2ccccc12	0.122%
CC(=O)c1ccc2c(c1)N(CCCN(C)C)c1ccccc1S2	-0.283% [at 18.6 µM]
CN1CCN(C(c2ccccc2)c2ccccc2)CC1	0.0291% [at 18.6 µM]
Clc1ccc(Cn2c(CN3CCCC3)nc3ccccc32)cc1	-0.0526% [at 18.6 µM]
C[C@H]1C[C@H]2[C@@H]3CCC4=CC(=O)C=C[C@]4(C)[C@@]3(Cl)[C@@H](O)C[C@]2(C)[C@@]1(O)C(=O)CO	-0.0195% [at 46 µM]
c1ccc(CNCCNCc2ccccc2)cc1	-0.0817% [at 46 µM]
CC(COCCO)OCCO (stereo not drawn)	0.104%
O=S(=O)(Oc1ccc(Cl)cc1)c1ccccc1	0.0568%
COS(=O)(=O)C(F)(F)F	0.0226% [at 95.7 µM]
CCNc1cc(O)ccc1C	4%
Nc1cccc([N+](=O)[O-])c1	0.0222%
CC/C=C\CCOC(=O)CC	-0.0688%
O=C(c1ccc(F)cc1)C1CCN(CCn2c(=S)[nH]c3ccccc3c2=O)CC1	-0.0343% [at 46 µM]
CC(C)CC(=O)C1C(=O)c2ccccc2C1=O	0.0503%
CCCCc1ncc(/C=C(\Cc2cccs2)C(=O)O)n1Cc1ccc(C(=O)O)cc1	0.0502% [at 46 µM]
CN(C)C(=O)NC1(c2ccccc2)CCN(CC[C@@]2(c3ccc(F)c(F)c3)CN(C(=O)c3ccccc3)CCO2)CC1	-0.0145%
CC(=O)NO	0.113% [at 46 µM]
COc1cc2nc(N3CCN(C(=O)C4COc5ccccc5O4)CC3)nc(N)c2cc1OC (stereo not drawn)	0.0055% [at 46 µM]
Nc1ccccc1S(=O)(=O)c1ccccc1	-0.0289%
COc1ccc(C(=O)c2ccc(OC)cc2O)c(O)c1	0.0496%
CC(=O)c1ccc2c(c1)N(CCCN1CCC(CCO)CC1)c1ccccc1S2	-0.164% [at 18.6 µM]
COC(=O)c1ccc(I)cc1S(=O)(=O)NC(=O)Nc1nc(C)nc(OC)n1	0.0638%
COC(=O)C1=C(C)NC(COC(N)=O)=C(C(=O)OC(C)C)C1c1cccc(Cl)c1Cl (stereo not drawn)	0.002% [at 46 µM]
